PubChem BioAssay (EPA / NIEHS)
Results filed as inconclusive are left out. Calls of active or inactive are those of the source. Rule for the calls: active = hit-call score of the fitted dose curve at least 0.9, where 1 is the maximum; inconclusive = response in the unintended direction; inactive = score below 0.9.

assay: ACEA_ER_AUC_viability: ACEA Biosciences xCELLigence Real-Time Cell Analysis on Estrogen Receptor Agonism for Viability (AID 2283782);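 note: continuous compound exposure with impedance area under curve over 80 h; hit means loss of impedance signal meaning reduced cell growth or viability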
Method: ACEA_ER is a cell-based, single-readout assay that uses T47D, a human breast cell line, with measurements taken at 80 hours after chemical dosing in a 96-well plate, although TO2 (mc0.srcf) used a 384-well plate. Differences in plate size can be ignored given data normalization.ACEA_ER_AUC_viability is one of two assay component(s) measured or calculated from the ACEA_ER assay. It is designed to make measurements of real-time cell-growth kinetics, a form of growth reporter, as detected with electrical impedance signals by Real-Time Cell Electrode Sensor (RT-CES) technology.Data from the assay component ACEA_ER_AUC_viability was analyzed in the positive analysis fitting direction relative to DMSO as the negative control and baseline of activity. Using a type of growth reporter, loss-of-signal activity can be used to understand changes in the viability. Furthermore, this assay endpoint can be referred to as a secondary readout, because this assay has produced multiple assay endpoints where this one serves a viability function. To generalize the intended target to other relatable targets, this assay endpoint is annotated to the cell cycle intended target family, where the subfamily is cytotoxicity.
The xCELLigence system Multi-E-Plate stations were used to measure the time-dependent response to chemicals. Each compound was tested in an eight-point, 1:4 serial dilution series starting at a maximum final concentration of 100 uM. A maximum starting concentration of 0.5% DMSO was present in the 100 uM chemical samples and was diluted along with the test article dilution series. The screen was performed in biological duplicate using two separate, 96-well, E-Plates 96 for each dilution series (n = 2). Positive controls (MG132 and E2) and a negative control (assay media) were tested in quadruplicate on each testing plate. Then, 0.5% and 0.125% DMSO were tested in duplicates in each plate to serve as solvent controls for the 2 highest concentrations of testing compounds: 100 uM and 25 uM. Reference compounds were tested with 8 concentrations with 1:5 serial dilutions. All screening was carried out by ACEA Biosciences, Inc. (San Diego, CA). T-47D cells purchased from ATCC were maintained in RPMI1640 media supplemented with 10% characterized fetal bovine serum (FBS). Before screening, T-47D cells were preconditioned in assay medium: phenol red-free RPMI1640 supplemented with 10% charcoal-stripped FBS. Cells were then detached and seeded in E-Plates 96 in assay medium. After overnight monitoring of growth once every hour, compounds were added to […] cells and remained in the medium until the end of the experiment. Cellular responses were then recorded once every 5 min for the first 5 h, and once every hour for an additional 100 h.

| Compound | AC50 | outcome |
| --- | --- | --- |
| O=c1n(CC2CO2)c(=O)n(CC2CO2)c(=O)n1CC1CO1 (stereo not given) | 35.7 µM (active) | – |
| CCOCCO | – | inactive |
| CCn1nc(Cc2ccccc2)cc1C1CCN(C[C@H]2C[C@H](N(C)[C@@H](C(=O)O)C(C)C)C[C@@H]2c2cccc(F)c2)CC1 | 7.91 µM (active) | – |
| Cc1ccc(O)cc1 | – | inactive |
| Clc1nc(Cl)c(Cl)c(Cl)c1Cl | 92 µM (active) | – |
| CCOc1cccc(-n2cc(C(=O)N3CCN(c4cc(C(=O)O)c5ccccc5c4)CC3)nc2-c2ccc(C)cc2)c1 | – | inactive |
| Oc1ccc2c(c1)-c1ccccc1C2 | 79.2 µM (active) | – |
| Cc1c(-c2cccnc2)c2ccccc2n1CCCCC(=O)O | 17.3 µM (active) | – |
| CCCCC(CC)COC(=O)c1ccc(C(=O)OCC(CC)CCCC)cc1 (stereo not given) | 80 µM (active) | – |
| Cc1ccc(C)c(O)c1 | – | inactive |
| CCCCCCc1ccc(O)cc1O | 80.1 µM (active) | – |
| COCCOc1cc2cc(C(=O)NC3CCN(C(C)C)CC3)n(CC(=O)Nc3ccc(Cl)cn3)c2cn1 | – | inactive |
| CCCC(=O)OCC | – | inactive |
| C1N2CN3CN1CN(C2)C3 | – | inactive |
| O=c1[nH]c2ccc(S(=O)CCN3CCC(Cc4ccc(F)cc4)CC3)cc2o1 (stereo not given) | – | inactive |
| C=CC(=C)CCC=C(C)C | – | inactive |
| CCCCCCCCO | – | inactive |
| CNS(=O)(=O)c1cc(C(=O)N2CCC(CCN3C4CCC3CC(n3c(C)nc5ccccc53)C4)(c3cccc(F)c3)CC2)c(Cl)cc1F (stereo not given) | 19.2 µM (active) | – |
| C1=CCCC=CCCC=CCC1 | – | inactive |
| O=C1CCC(N2C(=O)c3ccccc3C2=O)C(=O)N1 (stereo not given) | – | inactive |

| Compound | AC50 | outcome |
| --- | --- | --- |
| CC(C)c1cccc(C(C)C)c1N1C(=O)c2ccc(O)cc2C1=O | 80.3 µM (active) | – |
| CC(C)(O)c1coc(S(=O)(=O)NC(=O)Nc2c3c(cc4c2CCC4)CCC3)c1 | – | inactive |
| COc1cccc(-c2ccc(/C=C\CN3CCCCCC3)cc2Cl)c1 | 56.3 µM (active) | – |
| COc1ccc2sc(C(=O)Nc3nnn[nH]3)c(OC(C)C)c2c1 | 9.87 µM (active) | – |
| Cn1c(=O)c2c(ncn2C)n(C)c1=O | – | inactive |
| CCOC(=O)c1ccc(C2CCC(NC[C@H](O)COc3ccc(O)c(NS(C)(=O)=O)c3)CC2)cc1 (stereo not given in full) | 5.31 µM (active) | – |
| O=C(OC[C@H]1O[C@@H](OC(=O)c2cc(O)c(O)c(OC(=O)c3cc(O)c(O)c(O)c3)c2)[C@H](OC(=O)c2cc(O)c(O)c(OC(=O)c3cc(O)c(O)c(O)c3)c2)[C@@H](OC(=O)c2cc(O)c(O)c(OC(=O)c3cc(O)c(O)c(O)c3)c2)[C@@H]1OC(=O)c1cc(O)c(O)c(OC(=O)c2cc(O)c(O)c(O)c2)c1)c1cc(O)c(O)c(OC(=O)c2cc(O)c(O)c(O)c2)c1 | – | inactive |
| CCCCCCCCCCCCCCCO | – | inactive |
| Cn1cnc([N+](=O)[O-])c1Sc1ncnc2nc[nH]c12 | 1.42 µM (active) | – |
| CC[C@H]1CC[C@H](NCc2cc3c(cc2OC)[C@H]2C[C@H]2C(=O)N3C)[C@H](c2ccccc2)N1 | 18.5 µM (active) | – |
| On1ccccc1=S | 88.8 µM (active) | – |
| O=P(OC(CCl)CCl)(OC(CCl)CCl)OC(CCl)CCl | – | inactive |
| CCNc1ccccc1 | – | inactive |
| O=C(O)c1cccc(Oc2ccccc2)c1 | – | inactive |
| CC(C)=CCCC(C)CCO (stereo not given) | – | inactive |
| CC(C)CCCCCCCOC(=O)CCCCC(=O)OCCCCCCCC(C)C | – | inactive |
| CN(C)c1ccc(N=NS(=O)(=O)O)cc1 | – | inactive |
| CCc1cc(SCc2sc(-c3ccc(C(F)(F)F)cc3)nc2CN2CCN(c3ccc(OC)cc3)CC2)ccc1OCC(=O)O | 34.5 µM (active) | – |
| CCOC(=O)COc1ccc2c(c1)CC(NCC(O)c1cccc(Cl)c1)CC2 (stereo not given) | 16.2 µM (active) | – |
| CC[C@H](C)C(=O)O[C@H]1C[C@@H](C)C=C2C=C[C@H](C)[C@H](CC[C@@H]3C[C@@H](O)CC(=O)O3)[C@H]21 | 28.2 µM (active) | – |
